“And” between values parts separate entries of the source, which are not always exact repeats. Equal values may be shown once. Inconclusive results are not listed. More than one record can exist for a structure, and the calls need not agree. The source made the active and inactive calls. Calls come from the whole dose curve; as a rule, active = well fitted curve in the direction sought with a large enough effect; inconclusive = small, poorly fitted or top-dose-only effect, or another doubt; inactive = no such curve, though single readings can be large; an effect the other way counts as inactive or inconclusive.
How the values were obtained:
[1] = system: HEK293; experiment: Cytotoxic Profiling of Annotated Libraries Using Quantitative High-Throughput Screening (AID 1296008); conditions: Five cell lines viability, CellTiter-Glo ATP luminescence, 48-72 h; max response: stronger effect = lower value; note: nearly all actives have a fitted effect of over 60% in size
Summary of the method: (§1)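 Cytotoxicity was measured as CellTiter-Glo ATP luminescence, read after 10 min at room temperature. Compound treatment of the cells lasted 48 or 72 hr at 37 degrees Celsius in a qHTS format.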

[2] = system: HaCat; experiment: as above; conditions: Five cell lines viability, CellTiter-Glo ATP luminescence, 48-72 h; max response: stronger effect = lower value
Summary of the method: as §1

[3] = system: KB-3-1; experiment: as above; conditions: Five cell lines viability, CellTiter-Glo ATP luminescence, 48-72 h; max response: stronger effect = lower value
Summary of the method: as §1

[4] = system: NIH3T3; experiment: as above; conditions: Five cell lines viability, CellTiter-Glo ATP luminescence, 48-72 h; max response: stronger effect = lower value
Summary of the method: as §1

[5] = system: HACAT; experiment: qHTS assay to identify novel small-molecules to repurpose for Merkel cell carcinoma treatment (AID 1296009); conditions: MCC and control cell lines, CellTiter-Glo viability, 72 h; series mostly up to 44.8 µM; note: nearly all actives have a fitted effect of over 60% in size
Summary of the method: (§2)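 Cell viability, measured as CellTiter-Glo luminescence, was normalized between DMSO and no-cell wells. The cells had been exposed to 8- or 11-point compound dilutions for 72 hr at 37 degree celsius.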

[6] = system: MKL-1; experiment: as above; conditions: MCC and control cell lines, CellTiter-Glo viability, 72 h; series mostly up to 46 µM
Summary of the method: as §2

[7] = system: MKL-2; experiment: as above; conditions: MCC and control cell lines, CellTiter-Glo viability, 72 h; series mostly up to 46 µM
Summary of the method: as §2

[8] = system: WaGa; experiment: as above; conditions: MCC and control cell lines, CellTiter-Glo viability, 72 h; series mostly up to 46 µM
Summary of the method: as §2

[9] = system: CAOV3; experiment: Primary qHTS to identify gynecologic anti-cancer compounds using libraries of approved drugs and bioactive compounds (AID 1345084); conditions: Gynecologic cancer cell panel viability, ATPlite luminescence, 48 h; series mostly up to 57.5 µM; note: nearly all actives have a fitted effect of over 55% in size
Summary of the method: (§3)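 Cells, 1,000 per well, plated 16 h, then exposed 48 h at 37 C to compounds. Viability by ATPlite luminescence after 15 min at room temperature.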

[10] = system: CASKI; experiment: as above; conditions: Gynecologic cancer cell panel viability, ATPlite luminescence, 48 h; series mostly up to 57.5 µM
Summary of the method: as §3

[11] = system: Es-2; experiment: as above; conditions: Gynecologic cancer cell panel viability, ATPlite luminescence, 48 h; series mostly up to 57.5 µM
Summary of the method: as §3

[12] = system: HeLa; experiment: as above; conditions: Gynecologic cancer cell panel viability, ATPlite luminescence, 48 h; series mostly up to 57.5 µM
Summary of the method: as §3

[13] = system: Hek293T; experiment: as above; conditions: Gynecologic cancer cell panel viability, ATPlite luminescence, 48 h, control line for the selectivity index; series mostly up to 57.5 µM
Summary of the method: as §3

[14] = system: MCC-13; experiment: qHTS assay to identify novel small-molecules to repurpose for Merkel cell carcinoma treatment (AID 1296009); conditions: MCC and control cell lines, CellTiter-Glo viability, 72 h; series mostly up to 46 µM; note: nearly all actives have a fitted effect of over 60% in size
Summary of the method: as §2

[15] = system: MCC-26; experiment: as above; conditions: MCC and control cell lines, CellTiter-Glo viability, 72 h; series mostly up to 46 µM
Summary of the method: as §2

[16] = system: UISO; experiment: as above; conditions: MCC and control cell lines, CellTiter-Glo viability, 72 h; series mostly up to 46 µM
Summary of the method: as §2

[17] = system: JEG-3; experiment: Primary qHTS to identify gynecologic anti-cancer compounds using libraries of approved drugs and bioactive compounds (AID 1345084); conditions: Gynecologic cancer cell panel viability, ATPlite luminescence, 48 h; series mostly up to 57.5 µM; note: nearly all actives have a fitted effect of over 55% in size
Summary of the method: as §3

[18] = system: NIH3T3; experiment: qHTS assay to identify novel small-molecules to repurpose for Merkel cell carcinoma treatment (AID 1296009); conditions: MCC and control cell lines, CellTiter-Glo viability, 72 h; at 44.8 µM (top of the series) unless noted; note: nearly all actives have a fitted effect of over 60% in size
Summary of the method: as §2

[19] = system: C33A; experiment: Primary qHTS to identify gynecologic anti-cancer compounds using libraries of approved drugs and bioactive compounds (AID 1345084); conditions: Gynecologic cancer cell panel viability, ATPlite luminescence, 48 h; series mostly up to 57.5 µM; note: nearly all actives have a fitted effect of over 55% in size
Summary of the method: as §3

[20] = system: HEK293T; experiment: qHTS assay to identify novel small-molecules to repurpose for Merkel cell carcinoma treatment (AID 1296009); conditions: MCC and control cell lines, CellTiter-Glo viability, 72 h; at 44.8 µM (top of the series) unless noted; note: nearly all actives have a fitted effect of over 60% in size
Summary of the method: as §2
% is set by controls: 0 for no effect and ±100 for the full control effect; potency is the fitted concentration of half-maximal effect.

O=C(CCCCCCC(=O)Nc1ccc([C@H]2O[C@@H](CSc3nc(-c4ccccc4)c(-c4ccccc4)o3)C[C@@H](c3ccc(CO)cc3)O2)cc1)NO
active: Potency [1] 14.8 µM and 18.4 µM | Potency [2] 20.9 µM | Potency [3] 11.8 µM | Potency [6] 8.33 µM | Potency [7] 8.33 µM | Potency [8] 7.43 µM
inactive: outcome [2] | max response [4] -17.5% | Potency [5] | Potency [9] | Potency [10] | Potency [11] | Potency [12] | Potency [13]

CNC(=O)CN1CCC(Oc2cc3c(Nc4cccc(Cl)c4F)ncnc3cc2OC)CC1
inactive: max response [1] 1% and -0.0643% | max response [2] -148% | max response [3] 4.62% and 3.88% | Potency [7] | Potency [9] | Potency [11] | Potency [12] | Potency [13] | Potency [17]
active: Potency [2] 0.58 µM | Potency [4] 26.4 µM and 16.4 µM | Potency [14] 3.32 µM | Potency [15] 2.64 µM | Potency [16] 0.118 µM

N#Cc1c(O)c2c(-c3ccc(-c4ccccc4O)cc3)csc2[nH]c1=O
inactive: max response [1] 3.13% and -14.8% | outcome [2] | outcome [3] | max response [4] -1.37% | outcome [4] | Potency [5] | Potency [14] | Potency [6] | Potency [7] | outcome [18] | Potency [16] | Potency [8] | Potency [19] | Potency [10] | Potency [11] | Potency [12] | Potency [13] | Potency [17]

CN(C1CCc2c(c3ccccc3n2CC(=O)O)C1)S(=O)(=O)c1ccc(F)cc1 (stereo not drawn)
inactive: max response [1] -3% and -8.76% | outcome [1] | max response [2] -11.8% and -5.06% | outcome [2] | max response [3] 7.37% | outcome [3] | outcome [4] | Potency [5] | outcome [20] | Potency [14] | Potency [15] | Potency [6] | outcome [18] | Potency [16] | Potency [19] | Potency [9] | Potency [10] | Potency [11] | Potency [12] | Potency [13] | Potency [17]
active: Potency [8] 5.9 µM

C=CC(=O)Nc1cccc(Oc2nc(Nc3ccc(N4CCN(C)CC4)cc3OC)ncc2Cl)c1
inactive: max response [1] -27.8% | max response [3] -0.948% | max response [4] -7.7% | Potency [7] | Potency [19] | Potency [11] | Potency [12] | Potency [13] | Potency [17]
active: Potency [2] 2.09 µM and 4.11 µM | Potency [4] 18.4 µM | Potency [14] 2.96 µM | Potency [6] 2.64 µM | Potency [8] 2.96 µM | Potency [10] 17.8 µM

NC(=O)c1c(OCc2c(F)cc(Br)cc2F)nsc1NC(=O)NCCCCN1CCCC1
active: Potency [1] 14.8 µM | Potency [2] 26.4 µM | Potency [3] 9.35 µM | Potency [4] 235 nM and 2.06 µM
inactive: outcome [2] | Potency [5] | Potency [6] | Potency [7] | Potency [19] | Potency [11] | Potency [12] | Potency [13] | Potency [17]

COc1cc2c(Nc3ccc(NC(=O)c4ccccc4)cc3)ncnc2cc1OCCCN1CCOCC1
inactive: max response [1] -7.34% | max response [3] -17.8% | Potency [14] | Potency [15] | Potency [7] | Potency [16] | Potency [11] | Potency [13]
active: Potency [1] 23.1 µM | Potency [2] 7.31 µM | Potency [4] 14.6 µM | Potency [19] 25.1 µM

CC1COC2(CCN(c3nc(=O)c4cc(C(F)(F)F)cc([N+](=O)[O-])c4s3)CC2)O1 (stereo not drawn)
inactive: max response [1] 2.26% | outcome [1] | max response [2] 0.136% | max response [3] 8.43% and -3.92% | outcome [4] | outcome [20] | Potency [14] | Potency [15] | Potency [6] | Potency [7] | outcome [18] | Potency [16] | Potency [8] | Potency [19] | Potency [10] | Potency [11] | Potency [12] | Potency [13] | Potency [17]

CC(O)C1C(=O)N2C(C(=O)O)=C(SC3CNC(C(=O)N(C)C)C3)C(C)C12 (stereo not drawn)
inactive: max response [1] -5.51% and 0.11% | max response [2] 0.187% | outcome [2] | max response [3] 5.3% | outcome [3] | max response [4] 0.991% and 3.69% | Potency [5] | Potency [14] | Potency [15] | Potency [6] | Potency [7] | Potency [16] | Potency [19] | Potency [10] | Potency [11] | Potency [12] | Potency [13] | Potency [17]

Cc1cnc(-c2cnc(NCCNc3ccc(C#N)cn3)nc2-c2ccc(Cl)cc2Cl)[nH]1
inactive: max response [1] -23.2% and -27.2% | outcome [2] | max response [3] -14.7% and -1.89% | outcome [4] | Potency [5] | Potency [15] | Potency [6] | Potency [7] | outcome [18] | Potency [8] | Potency [10] | Potency [11] | Potency [13]

Reference: PubChem BioAssay (NCATS)
